The list is not random: actives were taken first. Their share in the collection is about 7.4%.
FLuc inh-1: blocks purified firefly luciferase enzyme activity. P08659. purified P. pyralis luciferase, luminescence, biochemical. Potency, µM (titrated, usually from 115 µM), hits mostly inhibitors. actives 2.5% (n = 76,000). AID 1347043; further: on the % scale 0 is the no-effect control and ±100 the full control effect; nearly all actives have a fitted effect of over 65% in size
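Biochemical qHTS: compound (6-point titration) added to 10uM D-luciferin plus 10uM ATP in Tris acetate pH 7.5 buffer with Mg, Tween-20 and BSA, then purified enzyme at 10nM; light output imaged.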
NPR1 antag: antagonists of human natriuretic peptide receptor Npr1; HEK293 hNpr1 GloSensor cGMP, ANP-stimulated luminescence; AID 1347048; actives 1.6% (n = 76,000); P16066; Potency, µM (series often up to 46.3 µM), for the others: at the top dose activity change, negative = inhibition, hits mostly inhibitors; calls by dose curve; further: on the % scale 0 is the no-effect control and ±100 the full control effect; nearly all actives have a fitted effect of over 60% in size
Target sequence (P16066 whole entry, looked up): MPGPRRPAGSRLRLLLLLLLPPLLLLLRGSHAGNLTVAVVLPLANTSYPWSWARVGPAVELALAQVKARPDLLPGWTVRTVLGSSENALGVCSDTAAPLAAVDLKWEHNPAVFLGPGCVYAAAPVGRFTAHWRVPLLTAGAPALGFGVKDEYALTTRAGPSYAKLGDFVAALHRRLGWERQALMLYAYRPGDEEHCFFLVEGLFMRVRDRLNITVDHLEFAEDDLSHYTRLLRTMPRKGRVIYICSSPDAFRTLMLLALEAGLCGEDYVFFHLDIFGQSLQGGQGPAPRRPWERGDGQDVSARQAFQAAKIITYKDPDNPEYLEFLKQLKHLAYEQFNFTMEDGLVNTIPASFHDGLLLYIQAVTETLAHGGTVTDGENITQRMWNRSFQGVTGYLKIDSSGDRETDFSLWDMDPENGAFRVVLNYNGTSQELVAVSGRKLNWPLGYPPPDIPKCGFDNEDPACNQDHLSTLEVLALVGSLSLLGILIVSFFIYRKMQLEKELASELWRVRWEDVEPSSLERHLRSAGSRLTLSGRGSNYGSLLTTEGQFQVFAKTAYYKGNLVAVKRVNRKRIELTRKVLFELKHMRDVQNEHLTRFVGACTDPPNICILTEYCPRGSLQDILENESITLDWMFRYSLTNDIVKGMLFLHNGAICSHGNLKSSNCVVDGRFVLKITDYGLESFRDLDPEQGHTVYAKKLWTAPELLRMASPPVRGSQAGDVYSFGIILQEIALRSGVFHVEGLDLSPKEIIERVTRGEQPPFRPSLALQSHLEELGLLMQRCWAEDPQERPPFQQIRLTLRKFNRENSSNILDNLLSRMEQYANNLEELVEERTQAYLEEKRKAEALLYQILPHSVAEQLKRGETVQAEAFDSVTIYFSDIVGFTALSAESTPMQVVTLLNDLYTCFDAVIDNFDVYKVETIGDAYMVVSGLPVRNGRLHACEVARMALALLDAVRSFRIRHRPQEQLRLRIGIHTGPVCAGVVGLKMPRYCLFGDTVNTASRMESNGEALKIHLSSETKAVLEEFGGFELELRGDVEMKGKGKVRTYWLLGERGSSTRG
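HEK293 cells stably expressing human Npr1 and cGMP GloSensor pGS-40F, loaded 2 h with 2% GloSensor reagent, given compound 30 min at room temperature. Luminescence read before and 20 min after 0.1 nM hNppA.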
3T3 cytotox: kills NIH 3T3 cells. NIH 3T3 viability, CellTiter-Glo ATP luminescence, 48-72 h. Potency, µM (series often up to 96.7 µM), without a hit: at the top dose activity change, negative = cytotoxicity, actives largely listed as inhibitors. actives 4.3% (n = 94,000); further: on the % scale 0 is the no-effect control and ±100 the full control effect; nearly all actives have a fitted effect of over 55% in size
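ATP-dependent luminescence (CellTiter-Glo) served as the viability signal for NIH 3T3 cells treated with compound for 48 or 72 hr at 37 °C.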
HEK293 viab: reduces viability of HEK-293 SNCA reporter cells | HEK-293-SNCA-luc viability, GF-AFC fluorescence, 24 h | Potency, µM (doses to about 57.1 µM), inactives show top-dose activity change, negative = cytotoxicity, actives largely listed as cytotoxic | actives 0.12% (n = 150,000);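 further: 0% = DMSO-treated cells and -100% = medium-only wells without cells; nearly all actives have a fitted effect of over 30% in size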
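HEK-293-SNCA-luc cells (1500/well) plated 24 h, then exposed 24 h to a dilution series; GF-AFC added 30 min at 37C, fluorescence 405/540 nm; normalised to medium-only and DMSO wells, Hill fit.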
SNCA expr inh: inhibitors of alpha-synuclein (SNCA) gene expression; HEK-293 SNCA-luciferase knock-in, luminescence, 24 h; Potency, µM (top dose mostly 57.2 µM), inactives show at the top dose activity change, negative = inhibition, actives largely listed as inhibitors; actives 0.17% (n = 140,000); AID 1671194;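 further: plate controls were DMSO cells for no effect and cell-free wells for full effect; nearly all actives have a fitted effect of over 45% in size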
HEK cytotox: cytotoxic compounds in HEK 293 cells; HEK 293 viability, ATP luminescence (CellTiter-Glo), 48-72 h; Potency, µM (titrated, usually from 115 µM), for the others: at the top dose activity change, negative = cytotoxicity, usual class: inhibitors; actives 6.6% (n = 94,000); AID 1345083; further: on the % scale 0 is the no-effect control and ±100 the full control effect; nearly all actives have a fitted effect of over 60% in size
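ATP-coupled CellTiter-Glo luminescence served as viability read-out, recorded 10 min after reagent addition at room temperature. HEK 293 cells, 250 cells/well, had been incubated with pintool-transferred compound for 48 or 72 hr at 37 degree Celsius.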
FLuc SDR no ATP: binders stabilizing firefly luciferase, without ATP; shares compounds with FLuc inh-1; Purified FLuc-C-HiBiT, Nano-Glo HiBiT luminescence, no ATP; Potency, µM (series often up to 32.7 µM), for inactives: top-dose activation (signal gain), most hits filed as activators; actives 7.8% (n = 1,300); further: nearly all actives have a fitted effect of over 55% in size
FLuc SDR ATP: firefly luciferase binding stabilization, ATP added; shares compounds with FLuc inh-1; purified FLuc-C-HiBiT + ATP, HiBiT complementation luminescence; Potency, µM (series often up to 32.7 µM), for the others: at the top dose activation (gain of signal), actives largely listed as activators; actives 8.7% (n = 1,300);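 further: signal reports ligand binding via conformational change of the enzyme rather than luciferase catalysis; % of control where 0% means no effect; nearly all actives have a fitted effect of over 55% in size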
FLuc inh-2: firefly luciferase enzyme inhibition; shares compounds with FLuc inh-1; Potency, µM (highest dose often 32.7 µM), inactives show at the highest dose activity change, negative = inhibition, most hits filed as inhibitors; actives 42% (n = 1,300); purified FLuc-C-HiBiT enzyme, luciferin luminescence; further: on the % scale 0 is the no-effect control and ±100 the full control effect; nearly all actives have a fitted effect of over 70% in size
* marks the source's active call; other numbers are inactive results; i = inactive; ? = inconclusive; . = no result shown; [ ] = remark or other dose. Unless noted, the call rests on the fitted dose curve; in most records, active means well fitted curve in the direction sought with a large enough effect; inconclusive means small, poorly fitted or top-dose-only effect, or another doubt; inactive means no such curve, though single readings can be large; an effect the other way counts as inactive or inconclusive. Potency means the concentration at half of the fitted maximal effect.

SMILES	FLuc inh-1	NPR1 antag	3T3 cytotox	HEK293 viab	SNCA expr inh	HEK cytotox	FLuc SDR no ATP	FLuc SDR ATP	FLuc inh-2
Cc1ccc2sc(-c3ccc(N)cc3)nc2c1	.	.	.	-4.8%	?	.	3.13µM*	?	0.279µM*
Cc1ccc(C(=O)NC2CCN(c3ccc(F)cc3)C2=O)cc1C (stereo not given)	i	0.3%	2.5%	-3.1%	14.3%	-20.2%	.	.	.
COC(=O)c1ccc2c(c1)/C(=C/c1cc(Br)c(O)c(Br)c1)C(=O)N2	.	.	.	.	.	.	5.4%	2.4%	9.89µM*
CNc1ccc(-c2nc3ccccc3s2)cc1	.	.	.	.	.	.	1.76µM*	1.11µM*	0.0785µM*
Cc1cc(C)cc(Nc2nc(-c3ccccc3F)no2)c1	1.58µM*	?	44.7µM*	-1.3%	76.8%	39.8µM*	16.5%	14.4%	6.24µM*
CC(C)Cc1noc(-c2ccc(N3CCCC(C(C)(C)O)C3)nc2)n1 (stereo not given)	i	-11.1%	?	0.3%	148.3%	?	.	.	.
CCCCN1C(=O)C(CC(=O)N(C)C)Sc2ncccc21 (stereo not given)	i	1.5%	0.7%	16.5%	15.4%	5.1%	.	.	.
C[S+](=O)([O-])Nc1cccc(-c2cc3c(ccn3Cc3ccncc3)c(N3CCOCC3)n2)c1	i	-5.6%	?	1.3%	-7.0%	-22.3%	.	.	.
COc1cccc(CN2CC[C@H]3C(=O)NCCCCCCN(Cc4ccncc4)[C@@H]3C2)c1OC	i	-17.6%	-24.8%	-14.6%	3.9%	-18.2%	.	.	.
COc1ccccc1CN1CCc2nc(C(=O)Nc3ccccc3)oc2CC1	4.47µM*	?	?	-21.9%[87.6 µM]	-23.1%[87.6 µM]	?	17.2%[49.3 µM]	13.5%[49.3 µM]	?
CS(=O)(=O)N1CCC(C2CCN(C(=O)NC3CCCC3)C2)CC1 (stereo not given)	i	13.6%	i	0.5%[12.5 µM]	7.6%	i	.	.	.
CC(Cc1cnccn1)Nc1ccc(-c2nc(-c3cccc(Cl)c3)no2)cn1 (stereo not given)	3.55µM*	?	?	1.2%	147.5%	?	13.6%	15.8%	?
COc1ccc(NC(=O)C2CCN(C(=O)c3ncn4c3COC(c3ccccc3)C4)CC2)cc1OC (stereo not given)	5.62µM*	-2.1%	0.3%	-2.4%	39.0%	12.4%	12.8%	?	3.51µM*
C[C@H](C(=O)N1CCOCC1)C1CC[C@@]2(C)Cc3sc(-c4ccccc4)nc3[C@@H](C)[C@@H]2[C@H]1O (stereo not given in full)	14.1µM*	-2.2%	?	-7.3%	3.16µM*	?	6.24µM*	?	3.51µM*
CCNC(=O)N[C@@H]1C=C[C@@H](c2c(C)nn(-c3ccc(C(F)(F)F)cc3)c2C)C1	1.58µM*	25.1µM*	?	?	-44.9%[87.6 µM]	22.4µM*	24.5%[49.3 µM]	?	14.3µM*
O=C(NCCc1ccccn1)c1cn2ccnc(-c3ccccc3)c2n1	i	-8.8%	?	?	6.4%	?	.	.	.
CC(C)c1ccc(NC(=O)CN2C(=O)NC3(CCCCC3)C2=O)cc1	i	-1.6%	?	1.2%	-16.7%	?	.	.	.
C=CCOc1cccc(-c2nc(C(=O)NCC)cs2)c1	i	-12.5%	?	-4.7%	12.1%	?	.	.	.
OC1CC(c2cc(N3CCc4c(Cl)cccc4C3)ncn2)C1 (stereo not given)	1.26µM*	2.51µM*	?	-6.9%	9.1%	?	17.9%	?	?
c1ccc(-c2nc(-c3ccncc3)no2)c(OC2CCNC2)c1 (stereo not given)	i	-6.4%	?	?	15.6%	?	.	.	.
COc1ccc(-c2cc(N3CCC(NC(=O)c4cc(OC)c(OC)c(OC)c4)C3)n[nH]2)cc1 (stereo not given)	i	0.5%	-19.4%	-6.5%	?	?	.	.	.
Cc1noc(C)c1CN1CCc2nc(C(=O)Nc3ccccc3)oc2CC1	11.2µM*	17.8µM*	?	2.5%[87.6 µM]	68.8%[87.6 µM]	?	20.0%[49.3 µM]	15.6%[49.3 µM]	-15.4%[49.3 µM]
COc1cccc2cc(C(=O)Nc3ccc(C)cc3)c(=O)oc12	.	.	.	20.8%	143.0%	.	28.1%	20.5%	?
CCc1cc(=O)n(CC(=O)Nc2ccc(OC)cc2)c(-c2ccccc2)n1	i	-3.2%	?	-12.8%	-13.2%	?	.	.	.
CC(=O)c1cccc(-c2nc3ccccc3s2)c1	.	.	.	.	.	.	?	?	9.89µM*
CCCc1ccc(OCc2ccc(C(=O)Nc3ccccc3C(=O)OC)o2)cc1	.	.	.	1.8%	231.6%	.	11.7%	?	?
COCCN1Cc2[nH]nc(-c3ccccc3OCc3ccccc3)c2CC1=O	i	-1.8%[70.6 µM]	-20.0%[138 µM]	0.0%[87.6 µM]	-17.3%[87.6 µM]	?	.	.	.
O=C1N[C@@H]2CCN(S(=O)(=O)c3ccc(Cl)cc3)[C@@H]2C(=O)N1c1ccccc1	i	4.3%[70.6 µM]	3.3%[174 µM]	2.6%[87.6 µM]	-0.9%[87.6 µM]	-9.4%[172 µM]	.	.	.
CCCc1noc(-c2cccn3c(CNC(=O)c4cccnc4)nnc23)n1	i	-2.0%	-11.5%	-1.5%	17.6%	1.3%	.	.	.
COCCCN(CCC(=O)NCCc1ccccc1)C(=O)c1cc(C)oc1C	i	-1.8%	?	?	19.9%	?	.	.	.
